Laboratory results taken from PubChem BioAssay (NCATS).
Results filed as inconclusive are left out. The source made the active and inactive calls. Calls come from the whole dose curve; as a rule, active = well fitted inhibition curve with a large enough effect; inconclusive = small, poorly fitted or top-dose-only effect; inactive = flat fitted curve, though single readings scatter.

Experiments:
Experiment in all cases: qHTS profiling for inhibitors of Plasmodium falciparum proliferation (AID 504749); note: nearly all actives have a fitted effect of over 60% in size
Details in all cases: P. falciparum in erythrocytes, SYBR Green DNA, 72 h; series mostly up to 28.7 µM
CP329 = test system: CP329
Procedure, shortened: (§1)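 Fluorescence of SYBR Green-bound parasite DNA, read at 485/535 nm, served as the growth measure. Infected erythrocytes were cultured with compound 72 h; artemisinin (0.29 uM) and DMSO wells defined the normalization range.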

CP335 = test system: CP335
Procedure, shortened: as §1

DFO2036 = test system: DFO2036
Procedure, shortened: as §1

DIV14 = test system: DIV14
Procedure, shortened: as §1

DIV17 = test system: DIV17
Procedure, shortened: as §1

DIV30 = test system: DIV30
Procedure, shortened: as §1

Dd2 = test system: Dd2
Procedure, shortened: as §1

ECU = test system: ECU
Procedure, shortened: as §1

FAB9 = test system: FAB9
Procedure, shortened: as §1

GB4 = test system: GB4
Procedure, shortened: as §1

HB3 = test system: HB3
Procedure, shortened: as §1

ICS = test system: ICS
Procedure, shortened: as §1

JCK = test system: JCK
Procedure, shortened: as §1

N140 = test system: N140
Procedure, shortened: as §1

P93_24 = test system: P93_24
Procedure, shortened: as §1

P94_40 = test system: P94_40
Procedure, shortened: as §1

PAD = test system: PAD
Procedure, shortened: as §1

PC15 = test system: PC15
Procedure, shortened: as §1

PC26 = test system: PC26
Procedure, shortened: as §1

PC49 = test system: PC49
Procedure, shortened: as §1

Measured: Potency
Potency is the fitted concentration of half-maximal effect.

CN(C)CCc1c[nH]c2ccc(Cn3cncn3)cc12
inactive: all assays above

CCCCCCCCCCCCCCCCCCCCCCO
inactive: all assays above

COc1cc2c(cc1OC)C1CC(=O)C(CC(C)C)CN1CC2 (stereo not given)
inactive: all assays above

CN1C(C(=O)Nc2ccccn2)=C(O)c2sccc2S1(=O)=O
inactive: all assays above

CCOc1cc(CC(=O)N[C@@H](CC(C)C)c2ccccc2N2CCCCC2)ccc1C(=O)O
inactive: all assays above

C[C@]12CCC(=O)C=C1CC[C@@H]1[C@H]2[C@@H](O)C[C@@]2(C)[C@H]1CC[C@]2(O)C(=O)CO
inactive: all assays above

CC1(C)NC(=O)N(c2ccc([N+](=O)[O-])c(C(F)(F)F)c2)C1=O
inactive: all assays above

O=C(NCCO[N+](=O)[O-])c1cccnc1
inactive: all assays above

CCCc1cc(=O)[nH]c(=S)[nH]1
inactive: all assays above

C[Se]CCC(N)C(=O)O (stereo not given)
inactive: all assays above

CCCOc1ccc2nc(NC(=O)OC)[nH]c2c1
inactive: all assays above

CCC1=C(C)CN(C(=O)NCCc2ccc(S(=O)(=O)NC(=O)NC3CCC(C)CC3)cc2)C1=O (stereo not given)
inactive: all assays above

Nc1cccc2c1CN(C1CCC(=O)NC1=O)C2=O (stereo not given)
inactive: all assays above

CCCCc1ccc2nc(NC(=O)OC)[nH]c2c1
inactive: all assays above

COc1ccc(C2(C#N)CCC(C(=O)O)CC2)cc1OC1CCCC1 (stereo not given)
inactive: all assays above

Cc1cc2cc3c(C)cc(=O)oc3c(C)c2o1
inactive: all assays above

Cc1ncc([N+](=O)[O-])n1CC(C)O (stereo not given)
inactive: all assays above

Cc1cccc(C)c1OCC(=O)N[C@@H](Cc1ccccc1)[C@@H](O)C[C@H](Cc1ccccc1)NC(=O)[C@H](C(C)C)N1CCCNC1=O
active: CP329 12000 nM | CP335 4780 nM | DFO2036 3980 nM | DIV14 1900 nM | DIV17 1900 nM | DIV30 1900 nM | Dd2 10000 nM | ECU 1000 nM | FAB9 11200 nM | GB4 3790 nM | HB3 7940 nM | ICS 891 nM | JCK 7940 nM | N140 708 nM | P93_24 1120 nM | P94_40 2510 nM | PAD 891 nM | PC15 3980 nM | PC26 1900 nM | PC49 2000 nM

O=C(CS(=O)Cc1ccco1)NCC=CCOc1cc(CN2CCCCC2)ccn1 (stereo not given)
inactive: all assays above

O=C(O)c1cccnc1Nc1cccc(C(F)(F)F)c1
inactive: all assays above

N[C@@H](Cc1cc(I)c(Oc2cc(I)c(O)c(I)c2)c(I)c1)C(=O)O
inactive: all assays above

O=C(O)c1cccc(-c2noc(-c3ccccc3F)n2)c1
inactive: all assays above

CC(C)[C@H](N)C(=O)OCCOCn1cnc2c(=O)[nH]c(N)nc21
inactive: all assays above

Cc1ccc(C)c(OCCCC(C)(C)C(=O)O)c1
inactive: all assays above

Nc1ccc(S(N)(=O)=O)cc1
inactive: all assays above
